The record followed here is PubChem BioAssay AID624354 (Sanford-Burnham Center for Chemical Genomics, 2012).

Each structure is given as a SMILES string. Out of some 360,000 compounds screened, about 3,800 (1.1%) were called active. What follows is part of a selection rich in actives, with near analogues and random picks from the rest. Unmarked numbers belong to inactive results.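 The calls were made as follows: active = compounds causing at least 50% loss of cell viability in the single-dose screen, relative to plate controls; inactive = the rest.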

The assay is described as follows: TRAIL-exposed caspase-8 expressing cell killing – NB7+C8 cells, ATPlite luminescence, TRAIL sensitizer project, primary screen (AID 624354). As to conditions: at 10 µM, hits give high values. (In general: In ATP-based viability assays light output follows the ATP content of the culture.)
As for `Cc1nc(C(F)(F)F)ccc1C(=O)N1CCC1(C)C(=O)NS(=O)(=O)c1ccccc1` (stereo not given), the inhibition (viability loss, TRAIL sensitization) is -0.681%. Consider `c1ccc(-n2ncc(-c3nn[nH]n3)n2)cc1`, for which the inhibition (viability loss, TRAIL sensitization) was 8.97%. In the case of `CCOc1ccc(-c2nnc(-c3ccco3)o2)cc1`, the inhibition (viability loss, TRAIL sensitization) was 55.3% (active). Next, `O=C(O)CC(SCC(=O)Nc1ccc(Br)cc1)C(=O)O` (stereo not given): -3.72%; `CC1(C)CC(=O)C=C(NC2CC(C)(C)NC(C)(C)C2)C1`: -7.42%; `Cc1ccc(CS(=O)(=O)c2ncc(Cl)c(C(=O)Nc3nnc(C)s3)n2)cc1`: 96.7% (active).

As for `COc1ccc(C2CC(c3ccccc3)=NN2C(=O)CSc2nccc(=O)[nH]2)cc1` (stereo not given), the inhibition (viability loss, TRAIL sensitization) is 25.2%. For `O=C(NCCCN1CCCCC1)C1CC(=O)N(CCc2ccccc2)C1` (stereo not given), the inhibition (viability loss, TRAIL sensitization) is 1%. Turning to `CN(C(=O)CSc1cccc[n+]1[O-])C1CCCCC1`, the inhibition (viability loss, TRAIL sensitization) was 9.54%. On to `C(=N\Nc1ccc2ccccc2n1)/c1ccc2c(c1)OCO2`, for which the inhibition (viability loss, TRAIL sensitization) is 62.1% (active). Next, `COc1ccc(-n2nnnc2SCC(=O)NCc2cccs2)cc1`: 1.36%; `CC1CCCCC1NC(=O)CCS(=O)(=O)c1ccc2c(c1)NC(=O)CO2` (stereo not given): -18.2%; `CN1CCN(CCCNC(=O)c2ccc(/C=C3\Oc4ccccc4N(Cc4ccc(Cl)cc4)C3=O)cc2)CC1`: 70.5% (active).

`O=c1c2cc(-c3ccccc3)sc2nc2n1N=C(c1cccs1)CS2`: the inhibition (viability loss, TRAIL sensitization) was 56.6% (active). As to `CC(C)C[C@H]1CNC(=S)N1C[C@H]1CCCN1C[C@H](Cc1ccc(O)cc1)N1C[C@H](Cc2ccc(O)cc2)N(CC2CCCCC2)C1=S`, the inhibition (viability loss, TRAIL sensitization) was 9.11%. Next, `CCOc1ccccc1-n1c(SCC(=O)N2CCCC2)nnc1-c1ccoc1C`: 2.53%; `Cc1ccc(C(=O)O/N=C(\N)c2ccccn2)cc1Cl`: 74.5% (active); `O=C(CCCCCCCC(=O)N1CCCCC1)N1CCCCC1`: 1.6%. On to `CCCNC(=S)N1CCC(NC(=O)C23CC4CC(CC(C4)C2)C3)CC1`, for which the inhibition (viability loss, TRAIL sensitization) is 26.6%. Next, `COc1cccc(/C=C/C(=O)Nc2ccc3c(c2)OCCO3)c1`: 64.9% (active); `Cc1ccc(Cc2c(-c3ccccc3)nc3ccc(Cl)cn23)cc1`: 8.97%. On to `CCOc1ccc(C(C)=O)cc1COC(=O)c1cnc(Cl)c(Cl)c1`, for which the inhibition (viability loss, TRAIL sensitization) is 64.1% (active). Consider `COc1ccc(N(C(=O)c2ccc(C)cc2)S(=O)(=O)c2cccs2)cc1`, for which the inhibition (viability loss, TRAIL sensitization) was -2.28%. In the case of `O=C(C(Cc1ccccc1)n1cccc1)N1CCN(C2CCCCC2)CC1` (stereo not given), the inhibition (viability loss, TRAIL sensitization) is 1.84%.

Regarding `COc1cccc(/C=C/c2ccc3ccccc3n2)c1OC(C)=O`, the inhibition (viability loss, TRAIL sensitization) was 65.1% (active). Next, `Cc1ccc(-c2cc(C(=O)N/N=C/C=C/c3ccccc3)n[nH]2)o1`: 0.486%. Turning to `FC(F)(F)c1ccc2nnc(-c3c(Cl)cccc3Cl)n2c1`, the inhibition (viability loss, TRAIL sensitization) is 24.4%. With `COc1ccc(CCNC(=O)CN(c2ccccc2)S(C)(=O)=O)cc1OC`, the inhibition (viability loss, TRAIL sensitization) is -3.49%.

With `Cc1ccc(C(=O)Nc2ccn(C)n2)cc1`, the inhibition (viability loss, TRAIL sensitization) is 14.4%. `Cc1ccc(SC(=O)COc2ccc(C)c(C)c2)cc1`: the inhibition (viability loss, TRAIL sensitization) is 3.37%. With `CCCc1cc(=O)[nH]c(SCC(=O)N2C(C)CCCC2C)n1` (stereo not given), the inhibition (viability loss, TRAIL sensitization) was -9.5%. Next, `O=c1c2c(nc3cc(-c4cccc(Cl)c4)[nH]n13)CCCC2`: 63.1% (active); `COc1ccc(C(=O)OCC(=O)c2ccc(C)c(S(=O)(=O)N3CCOCC3)c2)cc1OC`: 18.4%. With `Cc1nc2ccc(S(=O)(=O)NCC(=O)NCCN3CCCCC3C)cc2s1` (stereo not given), the inhibition (viability loss, TRAIL sensitization) is -1.47%.

Consider `COc1cc(C=NC2CCCCC2)ccc1O`, for which the inhibition (viability loss, TRAIL sensitization) was -2.08%. For the compound `Cc1cccc(N2Cc3ccccc3C2=NC(=O)c2ccc(Cl)nc2)c1`, the inhibition (viability loss, TRAIL sensitization) is 4.62%. Next, `N#CCCn1ncc2ccccc21`: -30.7%; `CSCCC(NC(N)=O)C(=O)N(C)CC(=O)Nc1ccc(C)cc1` (stereo not given): -24.9%; `Cc1ccc(N(Cc2cc(=O)[nH]c3ccccc23)C(=O)CCl)cc1`: 92.9% (active).

Take `Cc1ccc(-c2c3c(=O)n(C)c(=O)n(C)c3cn2-n2cnnc2)cc1`: the inhibition (viability loss, TRAIL sensitization) is -15.5%. Regarding `O=S(=O)(Cc1ccccc1)c1nc2ccccc2n1Cc1ccccn1`, the inhibition (viability loss, TRAIL sensitization) was -8.41%.

For `CCOC(=O)C/C(C)=N\Nc1ccc([N+](=O)[O-])cc1[N+](=O)[O-]`, the inhibition (viability loss, TRAIL sensitization) was -7.23%.

For the compound `O=[N+]([O-])c1ccc(C=Nc2ccc(Cl)cc2Cl)s1`, the inhibition (viability loss, TRAIL sensitization) was 53.8% (active). `COc1cc(C=O)ccc1Oc1nnnn1-c1ccccc1`: the inhibition (viability loss, TRAIL sensitization) is 9.4%.

`Cn1c(N)c(C(=O)COC(=O)/C=C/c2ccc(OC(F)F)cc2)c(=O)n(C)c1=O`: the inhibition (viability loss, TRAIL sensitization) is -6.75%. As for `COc1ccc(-n2nnnc2-c2nc3ccccc3s2)cc1`, the inhibition (viability loss, TRAIL sensitization) was 64.4% (active).

Consider `Cc1noc(C)c1NC(=O)N(C)C[C@@H]1Oc2cc(Br)ccc2S(=O)(=O)N([C@@H](C)CO)C[C@H]1C`, for which the inhibition (viability loss, TRAIL sensitization) is 8.07%. Take `Cc1ccc(NNC(=O)C2CCC2)cc1C`: the inhibition (viability loss, TRAIL sensitization) is -7.51%. As to `CCCCN(C(=O)C1=NN(c2cc(C)ccc2C)C(=O)CC1)c1c(N)n(CCC)c(=O)[nH]c1=O`, the inhibition (viability loss, TRAIL sensitization) is -7.09%. Next, `COc1ccc2cc(CCl)c(Cl)nc2c1`: -1.84%.
